Measurements from PubChem BioAssay (Tox21).
Records with an inconclusive call do not appear. A call without a number means that no potency is given here. A number with no mark means an inactive call. Calls of active or inactive are those of the source. Calls come from the whole dose curve; as a rule, active = well fitted activation curve with a large enough effect in the repeat runs; inconclusive = weak or mixed curves; inactive = flat fitted curve, though single readings scatter.

Experiment: A CellTox Green Cytotoxicity Assay to monitor cytotoxicity in HEK293 cells - 8 hour (AID 1224884); note: nearly all actives have a fitted effect of over 35% in size
Conditions: CellTox Green fluorescence; series mostly up to 76.8 µM
Source text: National Center for Advancing Translational Sciences [NCATS]
NIH Chemical Genomics Center [NCGC]
U.S. Environmental Protection Agency [EPA]
National Institutes of Environmental Health Sciences [NIEHS]
National Toxicology Program [NTP]
Cell-based models are critical for drug discovery. Determining the natural cytotoxic effects resulting from test compounds is an essential research activity. A CellTox Green Cytotoxicity Assay to monitor cytotoxicity in real time of continues cell culture during 40 hours of the compound treatment was used to screen Tox21 10K library compounds in Hek293 cells. CellTox Green Cytotoxicity Assay is a nonlytic, homogeneous, biofluorescent method to measure cytotoxicity in cell culture after experimental manipulation. The assay system uses a proprietary asymmetric cyanine dye that is excluded from viable cells but preferentially stains the dead cell's DNA. […] Viable cells produce no appreciable increases in fluorescence. Therefore, the fluorescence signal produced by the binding interaction with dead cell DNA is proportional to cytotoxicity.
The mixture of Hek293 cell suspension and reagents were dispensed at 600cells/6 ul/well in 1536-well tissue culture treated black solid bottom plates using a Multidrop dispenser. After the assay plates were incubated at a 37 C/5% CO2 incubator for 5 hours, 23 nL of compounds dissolved in DMSO, positive and negative controls was transferred to the assay plate by a pintool work station. The plates were incubated at 37 C for 40 hours. The fluorescence intensity were measured at 0h, 8h, 16h, 24h, 32h and 40h time points using ViewLux plate reader during compound treatment.

| Compound | Potency | cytotoxicity increase |
| --- | --- | --- |
| CCCCOC(=O)C(C)OC(=O)CCC (stereo not given) | inactive |  |
| CCN1CN(CC)CN(CC)C1 | inactive |  |
| CO/N=C(/C(=O)N[C@@H]1C(=O)N2C(C(=O)O)=C(Cn3nnc(C)n3)CS[C@H]12)c1csc(N)n1 | inactive |  |
| COc1ccc(NS(=O)(=O)c2ccc(N)cc2)nn1 | inactive |  |
| CC(=O)N1CCN(c2ccc(O)cc2)CC1 | inactive |  |
| Cc1ccccc1C(=O)N1CC/C(=N\OS(=O)(=O)O)c2ccc(Cl)cc21 | inactive |  |
| CC(CC(=O)O)CC(C)(C)C (stereo not given) | inactive |  |
| CNCc1ccccc1 | inactive |  |
| CCOC(=O)CC#N | inactive |  |
| O=C(O)Cc1cccc(-c2cc(CCCCCCc3ccc(O[C@H]4O[C@H](CO)[C@@H](O)[C@H](O)[C@@H]4O)c(-c4cccc(CC(=O)O)c4)c3)ccc2O[C@H]2O[C@H](CO)[C@@H](O)[C@H](O)[C@@H]2O)c1 |  | -1.66% [at 0.29 µM] |
| O=[Si]=O | inactive |  |
| C1CCN2C[C@@H]3C[C@@H](CN4CCCC[C@@H]34)[C@H]2C1 | inactive |  |
| NC(Cc1c[nH]c2ccccc12)C(=O)O (stereo not given) | inactive |  |
| CC(=O)OCCCc1ccccc1 | inactive |  |
| CN[C@@H]1[C@H](O)[C@H](NC)[C@H]2O[C@@]3(O)C(=O)C[C@@H](C)O[C@H]3O[C@@H]2[C@H]1O | inactive |  |
| CC(=O)Nc1ncc([N+](=O)[O-])s1 | inactive |  |
| CCc1nccnc1C | inactive |  |
| Cc1nc2n(c(=O)c1CCN1CCC(C(=O)c3ccc(F)cc3)CC1)CCS2 | inactive |  |
| C=C(C)[C@@H]1CC[C@@H](C)C[C@@H]1O | inactive |  |
| NC(=O)NC(=O)Cc1ccccc1 | inactive |  |

| Compound | Potency | cytotoxicity increase |
| --- | --- | --- |
| CCCCCCCCCCCCCCCC(=O)NCCO | inactive |  |
| CCOC(=O)CCCCCCCCC(=O)OCC | inactive |  |
| CC(C)(c1ccc(Oc2ccc3c(c2)C(=O)OC3=O)cc1)c1ccc(Oc2ccc3c(c2)C(=O)OC3=O)cc1 | inactive |  |
| O=C(O)C(=O)Nc1cccc(-c2nn[nH]n2)c1 | inactive |  |
| C[Si]1(C)N[Si](C)(C)N[Si](C)(C)N1 | inactive |  |
| CC(C)CCC(=O)CCC(C)C | inactive |  |
| C=C(C)C(=O)OCCCCCCOC(=O)C(=C)C | inactive |  |
| CCN(CCC#N)c1ccccc1 | inactive |  |
| O=S1(=O)CCCC1 | inactive |  |
| COCCOCCOCCOC | inactive |  |
| COC(OC)C(C)c1ccccc1 (stereo not given) | inactive |  |
| CCCCCCCCCCCCOC(C)=O | inactive |  |
| C=C[C@@H](C)CCC=C(C)C | inactive |  |
| CCCCC(C)C(=O)O (stereo not given) | inactive |  |
| O=C(COCCOCCOCC(=O)Nc1c(I)cc(I)c(C(=O)O)c1I)Nc1c(I)cc(I)c(C(=O)O)c1I | inactive |  |
| Cc1cccc(Nc2ccncc2S(=O)(=O)NC(=O)NC(C)C)c1 | inactive |  |
| C=CCOc1c(Br)cc(Br)cc1Br | inactive |  |
| CC(C)=CC(C)(C)C | inactive |  |
| CC(=O)c1ccc2c(c1)CCCC2 | inactive |  |
| CCCCC(=O)N(C)C | inactive |  |
